A number with no mark means an inactive call. Records with an inconclusive call do not appear. Where a call stands in place of a potency, no number is given. Calls of active or inactive are those of the source. Unless noted, the call rests on the fitted dose curve; in most records, active means well fitted curve in the direction sought with a large enough effect in the repeat runs; inconclusive means weak or mixed curves; inactive means no such curve, though single readings can be large; an effect the other way counts as inactive or inconclusive.
Key:
[1] = Human pregnane X receptor (PXR) small molecule agonists, qHTS cell viability counter screen (AID 1346977); further: nearly all actives have a fitted effect of over 50% in size
How it was run: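 Fluorescence read-out (CellTiter-Fluor) of viability in PXR-Luc HepG2 cells, multiplexed with the luciferase agonist read. Compounds in DMSO added after 5hr plating; 24hr total exposure at 37C, 5% CO2.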

[2] = Caspase-3/7 induction in HepG2 cells by small molecules, qHTS assay (AID 1346978); further: nearly all actives have a fitted effect of over 15% in size
How it was run: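 Caspase-3/7 induction was measured by Caspase-Glo 3/7 luminescence (30 min, room temperature) after a 17 hr compound exposure of wild-type HepG2 cells seeded at 2,000 per well and pre-incubated 5 hr.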

[3] = Caspase-3/7 induction in CHO-K1 cells by small molecules, qHTS cell viability counter screen (AID 1346979); further: nearly all actives have a fitted effect of over 35% in size
How it was run: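 CHO-K1 wt, 1,500 cells/well; 5hr pre-incubation 37C/5% CO2; compound pin transfer (DMSO); 16hr exposure; CellTiter-Fluor added, 1hr, fluorescence read.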

[4] = Caspase-3/7 induction in CHO-K1 cells by small molecules, qHTS assay (AID 1346980); further: nearly all actives have a fitted effect of over 15% in size
How it was run: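 Luminescent Caspase-Glo 3/7 read (30min, room temperature) quantified apoptosis induction. Cells were wild-type CHO-K1, treated with compound for 17hr at 37 C and 5% CO2.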

[5] = Caspase-3/7 induction in HepG2 cells by small molecules, qHTS cell viability counter screen (AID 1346981); further: series mostly up to about 92 µM; nearly all actives have a fitted effect of over 30% in size
How it was run: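 Wild-type HepG2 cells, 2,000/well, settled 5 hr at 37 C, 5% CO2 before compound addition. Viability read by CellTiter-Fluor fluorescence, reagent added after 16 hr compound exposure, then 1 hr at 37C, in the same wells as the caspase read.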

[6] = target: Nuclear receptor subfamily 1 group I member 2 (Homo sapiens) (UniProt O75469); assay: Human pregnane X receptor (PXR) small molecule agonists, qHTS assay (AID 1346982); further: nearly all actives have a fitted effect of over 35% in size
How it was run: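 PXR-Luc HepG2 reporter cells (CYP3A4-driven luciferase) in 5% charcoal-stripped FBS medium, plated 5 h before compound addition, then treated 24 h at 37C. Luciferase read by ONE-Glo luminescence after 30 min at room temperature.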

[7] = target: Acetylcholinesterase (Homo sapiens) (UniProt P22303); assay: Acetylcholinesterase (AChE) small molecule antagonists: colormetric cell-based qHTS assay (AID 1347395; calls by dose curve; further: nearly all actives have a fitted effect of over 30% in size)
How it was run: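 SH-SY5Y cells; cpd 30 min 37 C; + DTNB/acetylthiocholine, 90 min 37 C; colorimetric thiocholine read; qHTS.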

[8] = target: Acetylcholinesterase (Homo sapiens) (UniProt P22303); assay: Acetylcholinesterase (AChE) small molecule antagonists: enzyme-based qHTS assay (AID 1347397; calls by dose curve; further: nearly all actives have a fitted effect of over 55% in size); conditions: Potency: AChE enzyme activity inhibition; outcome: AChE enzyme activity inhibition
How it was run: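 Absorbance-based detection of thiocholine with DTNB served as the read-out. Recombinant human AChE was exposed to compound for 30 min at RT before a 10 min RT incubation with acetylthiocholine.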

[9] = target: Acetylcholinesterase (Homo sapiens) (UniProt P22303); assay: Acetylcholinesterase (AChE) small molecule antagonists: fluorescence cell-based qHTS assay (AID 1347398; calls by dose curve; further: nearly all actives have a fitted effect of over 50% in size); conditions: Potency: AChE activity; outcome: AChE activity
How it was run: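 Fluorimetric cell-based assay: intact SH-SY5Y cells, 30 min compound preincubation at 37 C, acetylthiocholine substrate with thiol probe Thiolite Green, 40 min RT development, fluorescence 490/520 nm.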

[10] = target: Acetylcholinesterase (Homo sapiens) (UniProt P22303); assay: Acetylcholinesterase (AChE) small molecule antagonists: enzyme-based qHTS assay with human liver microsomes (AID 1347399; calls by dose curve; further: nearly all actives have a fitted effect of over 60% in size); conditions: Potency: qHTS inhibition; outcome: qHTS inhibition
How it was run: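 Recombinant human AChE (50 mU/mL in the enzyme mix) and human liver microsomes (0.25 mg/mL final) were preincubated with compound and NADPH (0.25 mg/mL final) for 30 min at 37 C. Acetylthiocholine/DTNB was then added; thiocholine was read colorimetrically after 10 min at room temperature.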

[11] = target: Cytochrome P450 2C19 (Homo sapiens) (UniProt P33261); assay: Cytochrome P450 Family 2 Subfamily C Member 19 (CYP2C19) small molecule antagonists: luciferase reporter qHTS assay (AID 1671197); further: nearly all actives have a fitted effect of over 65% in size; further: potency means the concentration at half of the fitted maximal effect
How it was run: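 P450-Glo CYP2C19 screening system; proluciferin substrate; DMSO compound stocks; 10 min RT preincubation; NADPH regeneration, 1 h at 37C; luciferin detection reagent, 20 min RT; luminescence as RLU.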

[12] = target: Voltage-gated inwardly rectifying potassium channel KCNH2 (Homo sapiens) (UniProt Q12809); assay: Human Ether-a-go-go-Related Gene (hERG) channel small molecule antagonists: fluorescence cell-based qHTS assay (AID 1671200);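 further: hERG-expressing U2OS cells given a thallium stimulus after FluxOR II dye loading; series mostly up to about 77 µM; nearly all actives have a fitted effect of over 50% in size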
How it was run: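 Read-out: thallium influx as a surrogate for potassium, tracked as fluorescence (480 nm ex/540 nm em) every second for 2 min after Stimulus Buffer addition in dye-loaded hERG-U2OS cells.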

[13] = target: Cytochrome P450 3A4 (Homo sapiens) (UniProt P08684); assay: Cytochrome P450 Family 3 Subfamily A Member 4 (CYP3A4) small molecule antagonists: luciferase reporter qHTS assay (AID 1671201); further: series mostly up to about 120 µM; nearly all actives have a fitted effect of over 50% in size
How it was run: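 Luminescent readout (RLU) proportional to CYP3A4 activity, from luciferin generated off a proluciferin substrate. Enzyme–substrate mix plus compound 10 min at room temp, NADPH regeneration 1 h, detection reagent 20 min.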

[14] = target: Cytochrome P450 2C9 (Homo sapiens) (UniProt P11712); assay: Cytochrome P450 Family 2 Subfamily C Member 9 (CYP2C9) small molecule antagonists: luciferase reporter qHTS assay (AID 1671198); further: nearly all actives have a fitted effect of over 50% in size; further: potency means the concentration at half of the fitted maximal effect
How it was run: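 Enzyme-substrate mix preincubated with compound 10 min at room temperature; reaction started with NADPH regeneration solution, 1 h 37C. Luminescent luciferin product read after 20 min detection reagent.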

[15] = target: Cytochrome P450 1A2 (Homo sapiens) (UniProt P05177); assay: Cytochrome P450 Family 1 Subfamily A Member 2 (CYP1A2) small molecule antagonists: luciferase reporter qHTS assay (AID 1671199); further: nearly all actives have a fitted effect of over 50% in size; further: potency means the concentration at half of the fitted maximal effect
How it was run: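 P450-Glo CYP1A2 enzyme–proluciferin substrate mix with compound 10 min at room temperature, then NADPH regeneration 1 h at room temperature. Luciferin detection reagent added, luminescence read after 20 min; furafylline positive control.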

[16] = target: Cytochrome P450 2D6 (Homo sapiens) (UniProt P10635); assay: Cytochrome P450 Family 2 Subfamily D Member 6 (CYP2D6) small molecule antagonists: luciferase reporter qHTS assay (AID 1671196); further: nearly all actives have a fitted effect of over 50% in size; further: potency means the concentration at half of the fitted maximal effect
How it was run: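 Cell-free P450-Glo system: CYP2D6 with proluciferin substrate was pre-incubated with compound for 10 min, then reacted with NADPH regeneration for 1 h at room temperature. Luciferin product was detected after 20 min, and data were reported as relative luminescence units.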

Chain of Cytochrome P450 2C19 (Homo sapiens) (P33261 whole entry, looked up): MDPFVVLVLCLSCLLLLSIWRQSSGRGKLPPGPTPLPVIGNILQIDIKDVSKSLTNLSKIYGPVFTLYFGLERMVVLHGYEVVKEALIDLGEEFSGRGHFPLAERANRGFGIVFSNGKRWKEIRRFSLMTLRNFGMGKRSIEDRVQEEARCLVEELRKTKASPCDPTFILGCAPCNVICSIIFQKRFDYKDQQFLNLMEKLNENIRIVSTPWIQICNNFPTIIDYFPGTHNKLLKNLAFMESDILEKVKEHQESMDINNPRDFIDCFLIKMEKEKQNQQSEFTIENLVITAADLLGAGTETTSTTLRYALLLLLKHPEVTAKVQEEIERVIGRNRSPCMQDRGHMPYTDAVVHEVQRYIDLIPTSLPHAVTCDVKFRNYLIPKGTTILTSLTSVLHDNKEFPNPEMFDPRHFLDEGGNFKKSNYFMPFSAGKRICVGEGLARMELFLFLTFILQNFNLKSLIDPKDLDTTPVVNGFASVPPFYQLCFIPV
Chain of Cytochrome P450 2D6 (Homo sapiens) (P10635 whole entry, looked up): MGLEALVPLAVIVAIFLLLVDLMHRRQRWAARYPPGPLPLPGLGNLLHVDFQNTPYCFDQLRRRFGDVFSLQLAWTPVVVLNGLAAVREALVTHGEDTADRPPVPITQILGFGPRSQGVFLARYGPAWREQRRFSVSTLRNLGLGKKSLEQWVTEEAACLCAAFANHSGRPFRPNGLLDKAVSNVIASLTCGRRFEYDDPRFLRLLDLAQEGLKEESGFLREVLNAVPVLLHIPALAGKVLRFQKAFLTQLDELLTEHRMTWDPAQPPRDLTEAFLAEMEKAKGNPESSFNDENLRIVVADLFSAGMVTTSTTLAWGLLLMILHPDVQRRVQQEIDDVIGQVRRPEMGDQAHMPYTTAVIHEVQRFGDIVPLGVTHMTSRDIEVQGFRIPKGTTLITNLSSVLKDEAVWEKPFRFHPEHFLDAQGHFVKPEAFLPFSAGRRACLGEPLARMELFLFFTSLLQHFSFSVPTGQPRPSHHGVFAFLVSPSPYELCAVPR
Chain of Voltage-gated inwardly rectifying potassium channel KCNH2 (Homo sapiens) (Q12809 whole entry, looked up): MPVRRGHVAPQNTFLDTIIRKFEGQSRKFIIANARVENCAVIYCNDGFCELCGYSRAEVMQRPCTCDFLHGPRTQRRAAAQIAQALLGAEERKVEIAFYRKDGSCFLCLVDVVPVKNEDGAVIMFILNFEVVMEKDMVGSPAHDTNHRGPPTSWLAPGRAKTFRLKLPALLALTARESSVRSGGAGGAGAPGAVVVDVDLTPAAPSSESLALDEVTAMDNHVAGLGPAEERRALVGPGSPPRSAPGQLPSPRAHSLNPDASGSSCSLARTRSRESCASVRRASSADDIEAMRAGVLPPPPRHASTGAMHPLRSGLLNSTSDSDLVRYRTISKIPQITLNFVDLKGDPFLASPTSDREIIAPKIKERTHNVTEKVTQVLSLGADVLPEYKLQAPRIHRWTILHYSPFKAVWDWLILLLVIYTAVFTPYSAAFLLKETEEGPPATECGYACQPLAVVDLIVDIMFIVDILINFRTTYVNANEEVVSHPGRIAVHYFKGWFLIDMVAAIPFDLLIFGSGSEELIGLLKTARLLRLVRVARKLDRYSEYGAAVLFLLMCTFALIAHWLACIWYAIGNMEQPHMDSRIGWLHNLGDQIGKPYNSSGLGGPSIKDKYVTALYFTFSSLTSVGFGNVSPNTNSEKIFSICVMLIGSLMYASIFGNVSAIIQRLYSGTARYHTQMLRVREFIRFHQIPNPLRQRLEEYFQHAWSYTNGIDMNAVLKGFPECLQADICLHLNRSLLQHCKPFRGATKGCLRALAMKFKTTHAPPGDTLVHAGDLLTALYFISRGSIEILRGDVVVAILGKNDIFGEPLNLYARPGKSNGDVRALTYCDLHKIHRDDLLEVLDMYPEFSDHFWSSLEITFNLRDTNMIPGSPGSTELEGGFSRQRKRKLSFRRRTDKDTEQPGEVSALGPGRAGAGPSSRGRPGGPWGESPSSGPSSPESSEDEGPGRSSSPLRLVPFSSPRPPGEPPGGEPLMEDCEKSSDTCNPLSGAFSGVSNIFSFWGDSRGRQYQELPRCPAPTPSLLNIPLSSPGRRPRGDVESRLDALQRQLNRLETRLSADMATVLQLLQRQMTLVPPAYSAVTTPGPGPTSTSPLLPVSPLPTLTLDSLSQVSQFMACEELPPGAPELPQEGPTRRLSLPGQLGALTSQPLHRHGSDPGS
Chain of Acetylcholinesterase (Homo sapiens) (P22303 whole entry, looked up): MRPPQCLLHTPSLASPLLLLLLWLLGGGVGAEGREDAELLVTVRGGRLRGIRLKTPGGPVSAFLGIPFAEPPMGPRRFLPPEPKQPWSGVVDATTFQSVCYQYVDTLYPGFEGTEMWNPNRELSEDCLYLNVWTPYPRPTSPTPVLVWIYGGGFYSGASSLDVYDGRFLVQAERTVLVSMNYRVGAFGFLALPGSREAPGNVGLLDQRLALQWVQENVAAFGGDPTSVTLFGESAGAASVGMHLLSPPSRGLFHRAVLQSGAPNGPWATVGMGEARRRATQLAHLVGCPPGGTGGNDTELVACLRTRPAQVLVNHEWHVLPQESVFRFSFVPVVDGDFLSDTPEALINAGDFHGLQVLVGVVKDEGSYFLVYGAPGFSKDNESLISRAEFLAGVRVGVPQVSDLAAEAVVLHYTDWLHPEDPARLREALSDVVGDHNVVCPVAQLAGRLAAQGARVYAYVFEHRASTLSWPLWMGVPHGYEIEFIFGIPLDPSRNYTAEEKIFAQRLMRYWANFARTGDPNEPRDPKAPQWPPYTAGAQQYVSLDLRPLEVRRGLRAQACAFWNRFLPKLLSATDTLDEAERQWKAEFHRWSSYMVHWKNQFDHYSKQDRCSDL
Chain of Nuclear receptor subfamily 1 group I member 2 (Homo sapiens) (O75469 whole entry, looked up): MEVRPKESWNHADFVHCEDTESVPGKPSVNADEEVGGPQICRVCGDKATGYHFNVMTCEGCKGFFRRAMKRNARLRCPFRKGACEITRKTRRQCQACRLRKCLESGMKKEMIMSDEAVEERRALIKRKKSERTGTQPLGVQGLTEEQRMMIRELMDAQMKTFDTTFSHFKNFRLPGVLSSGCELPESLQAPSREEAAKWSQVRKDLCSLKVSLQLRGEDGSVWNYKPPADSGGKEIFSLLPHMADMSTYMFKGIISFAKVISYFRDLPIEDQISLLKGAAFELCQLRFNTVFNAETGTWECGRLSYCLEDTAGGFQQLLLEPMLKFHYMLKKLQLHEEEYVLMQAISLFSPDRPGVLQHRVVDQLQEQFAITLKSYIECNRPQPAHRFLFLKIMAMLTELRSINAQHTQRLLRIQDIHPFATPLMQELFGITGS
Chain of Cytochrome P450 2C9 (Homo sapiens) (P11712 whole entry, looked up): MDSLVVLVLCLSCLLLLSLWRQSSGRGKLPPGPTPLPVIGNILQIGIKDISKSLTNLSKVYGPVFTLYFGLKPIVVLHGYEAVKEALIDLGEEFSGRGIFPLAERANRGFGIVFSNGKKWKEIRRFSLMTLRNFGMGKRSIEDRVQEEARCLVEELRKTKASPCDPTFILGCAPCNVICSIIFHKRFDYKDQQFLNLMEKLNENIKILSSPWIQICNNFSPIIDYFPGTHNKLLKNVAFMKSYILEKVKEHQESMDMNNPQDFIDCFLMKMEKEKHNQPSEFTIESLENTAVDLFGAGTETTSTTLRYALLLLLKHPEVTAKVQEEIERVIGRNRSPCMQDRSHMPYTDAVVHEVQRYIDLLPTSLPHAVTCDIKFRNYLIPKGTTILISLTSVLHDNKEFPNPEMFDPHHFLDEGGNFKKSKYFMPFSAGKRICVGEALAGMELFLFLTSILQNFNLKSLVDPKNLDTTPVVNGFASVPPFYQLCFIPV
Chain of Cytochrome P450 1A2 (Homo sapiens) (P05177 whole entry, looked up): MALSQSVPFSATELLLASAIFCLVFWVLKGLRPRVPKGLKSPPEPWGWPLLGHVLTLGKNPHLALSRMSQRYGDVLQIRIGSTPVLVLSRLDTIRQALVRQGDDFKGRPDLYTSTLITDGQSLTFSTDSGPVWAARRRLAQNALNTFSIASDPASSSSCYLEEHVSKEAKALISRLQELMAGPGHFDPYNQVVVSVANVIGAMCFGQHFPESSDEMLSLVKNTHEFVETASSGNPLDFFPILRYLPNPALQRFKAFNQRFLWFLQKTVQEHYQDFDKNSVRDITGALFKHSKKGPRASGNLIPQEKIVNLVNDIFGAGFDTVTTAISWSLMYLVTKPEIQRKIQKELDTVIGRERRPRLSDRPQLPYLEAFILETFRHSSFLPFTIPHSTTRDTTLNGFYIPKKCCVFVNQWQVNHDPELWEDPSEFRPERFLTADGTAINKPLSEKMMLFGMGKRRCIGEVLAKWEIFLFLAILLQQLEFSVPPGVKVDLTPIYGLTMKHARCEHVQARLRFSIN
Chain of Cytochrome P450 3A4 (Homo sapiens) (P08684 whole entry, looked up): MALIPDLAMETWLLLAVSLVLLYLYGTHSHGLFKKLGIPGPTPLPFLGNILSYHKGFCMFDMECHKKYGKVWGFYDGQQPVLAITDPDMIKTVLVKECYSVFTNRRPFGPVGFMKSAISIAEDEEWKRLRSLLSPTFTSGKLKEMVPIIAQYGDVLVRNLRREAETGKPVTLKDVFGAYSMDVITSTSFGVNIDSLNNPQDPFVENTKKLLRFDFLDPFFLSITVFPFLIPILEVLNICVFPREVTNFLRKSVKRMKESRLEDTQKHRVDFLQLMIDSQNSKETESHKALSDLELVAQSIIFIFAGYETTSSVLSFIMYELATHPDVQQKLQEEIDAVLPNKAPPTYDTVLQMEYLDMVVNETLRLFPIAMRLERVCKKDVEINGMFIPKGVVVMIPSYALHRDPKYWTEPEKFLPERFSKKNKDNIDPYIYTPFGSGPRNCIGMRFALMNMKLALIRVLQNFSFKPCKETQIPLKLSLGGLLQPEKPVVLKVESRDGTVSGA

| SMILES | Potency [1] | outcome [2] | Potency [3] | outcome [4] | Potency [5] | Potency [6] | Potency [7] | Potency [8] | Potency [9] | Potency [10] | Potency [11] | Potency [12] | Potency [13] | Potency [14] | Potency [15] | Potency [16] |
| --- | --- | --- | --- | --- | --- | --- | --- | --- | --- | --- | --- | --- | --- | --- | --- | --- |
| CC(=O)CN(CC(C)=O)N=O | inactive | inactive | inactive | inactive | inactive | inactive | inactive | inactive | inactive | inactive | inactive | inactive | inactive |  |  |  |
| O=C/C=C/c1ccco1 | inactive | inactive | inactive | inactive | inactive | inactive | inactive | inactive | inactive | inactive | inactive | inactive |  | inactive | inactive |  |
| CCOC(=O)NC(C)(C)Cc1ccc(Cl)cc1 | inactive | inactive | inactive | inactive | inactive | inactive | inactive | inactive | inactive | inactive | 4.36 µM (active) | inactive | inactive | 15.5 µM (active) | 6.45 µM (active) |  |
| C1CN2CCC1CC2 | inactive | inactive | inactive | inactive | inactive | inactive | inactive | inactive | inactive | inactive | 43.6 µM (active) | inactive | inactive | inactive | inactive |  |
| O=C(O)c1c(Cl)ccc2cc(Cl)cnc12 | inactive | inactive | inactive | inactive | inactive | inactive | inactive | inactive | inactive | inactive |  | inactive |  |  |  |  |
| Cc1ccc2cc(C)ccc2c1 | inactive | inactive | inactive | inactive | inactive | inactive | inactive | inactive | inactive | inactive | inactive | inactive | inactive | inactive |  | inactive |
| CN1COCN(Cc2cnc(Cl)s2)/C1=N\[N+](=O)[O-] | inactive | inactive | inactive | inactive | inactive | inactive | inactive | inactive | inactive | inactive | inactive | inactive | inactive |  |  |  |
| CCCOC(=O)c1cncn1C(C)c1ccccc1 (centres undefined) | inactive | inactive | inactive | inactive | inactive | inactive | inactive | inactive | inactive | inactive | 2.45 µM (active) | inactive |  |  | 17.4 µM (active) | inactive |
| CC(C)NCC(O)c1ccc([N+](=O)[O-])cc1 (centres undefined) | inactive | inactive | inactive | inactive | inactive | inactive | inactive | inactive |  | inactive | inactive |  | inactive | inactive | inactive | 27.5 µM (active) |

From PubChem BioAssay (Tox21)
